This is an account of results in the supplement of paper PMC6555819.

What all share (assay): PBM binding z-score (relative to random genomic background probes); higher = stronger binding; sequences stand for … in GC…GCGATTGACAGCGTAGAATGAAGG
The subject of experiment [1] is RARb homodimer (NR concentration 270 nM). The procedure, abridged: (§1)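 Ligand-free nuclear receptor dimers were bound for 1 h to custom Agilent 4×180K protein-binding microarrays. Detection used antibodies against each partner (one per run). Binding z-scores rest on regression-normalized fluorescence, with random background probes as the reference.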
In experiment [2] the test system is RARg:RXRa (NR concentration 270 nM, RXRa partner concentration 90 nM). The method, boiled down: as §1
In experiment [3] the test system is RARg homodimer (NR concentration 270 nM). The procedure, abridged:
as §1

Experiment [4] has as its system RXRa DBDmut IVT, anti-RXR (DBD mutation: RXRa K156A/R161A, NR concentration 90 nM). The procedure, abridged:
as §1

In experiment [5] the test system is RXRa homodimer (NR concentration 180 nM). The procedure, abridged: as §1
In experiment [6] the test system is THRa:RXRa (NR concentration 90 nM, RXRa partner concentration 90 nM). The procedure, abridged: as §1
For experiment [7], the system named is THRa homodimer (NR concentration 90 nM). The method, boiled down: as §1
The subject of experiment [8] is VDR homodimer (NR concentration 270 nM). The procedure, abridged:
as §1

With ACTATTAGTTGACTTAGGTCAACCGATACGACGC, the PBM binding z-score is 3.31 in experiment [1]; 2.8 in experiment [2]; 2.9 in experiment [3]; 1.07 in experiment [4]; 2.17 in experiment [5]; 3.47 in experiment [6]. For the same sequence, the PBM binding z-score came out at 2.98 in experiment [7] and 1.41 in experiment [8].

ACAGACAGGTGAGTGAAGGTAGCTCAGCTGGACG: the PBM binding z-score in experiment [1] was -0.151; in experiment [2] it was -0.00932; in experiment [3] it was 0.0793; in experiment [4], -0.355; in experiment [5], 0.135; in experiment [6] it was 0.263. Besides, the PBM binding z-score in experiment [7] was -0.539; in experiment [8] it was -0.688.

Consider GCGACTAGGGCATCAGCAGGTTACCATAACTTAA, for which the PBM binding z-score in experiment [1] was 0.836; in experiment [2], 1.12; in experiment [3] it was 0.817; in experiment [4], 0.0692; in experiment [5], 0.47; in experiment [6] it was 0.885. Besides, the PBM binding z-score in experiment [7] was 0.0227; in experiment [8] it was -0.299.

In the case of CCTGCTAGGTGAATGGTCAGCTAAAGCAGCTCGC, the PBM binding z-score was 0.445 in experiment [1]; 0.0358 in experiment [2]; 0.301 in experiment [3]; -0.37 in experiment [4]; -0.237 in experiment [5]; 0.283 in experiment [6]. Moreover, the PBM binding z-score is -0.317 in experiment [7] and -0.841 in experiment [8].

For GCTTACGGGTCAAAGGCTATAGCATGAATAGAAT, the PBM binding z-score in experiment [1] was determined as 2.54; in experiment [2], 4.79; in experiment [3], 4.31; in experiment [4], 1.73; in experiment [5] it was 6.17; in experiment [6], 2.45. Moreover, the PBM binding z-score is -0.68 in experiment [7] and 0.708 in experiment [8].

With CCTACTGGGCCAAGGTCATCGATCAGTCAAAGCA, the PBM binding z-score in experiment [1] is 3.75; in experiment [2] it was 4.18; in experiment [3], 3.9; in experiment [4], 0.883; in experiment [5], 3.79; in experiment [6] it was 3.68. In addition, the PBM binding z-score in experiment [7] was determined as 2.69; in experiment [8], 2.38.

As to ATCGAAAGGTGGTGAGGTGAGTATACAGAAAGGC, the PBM binding z-score in experiment [1] was 1.13; in experiment [2], 0.717; in experiment [3] it was 0.846; in experiment [4], -0.654; in experiment [5] it was 0.748; in experiment [6] it was 1.8. Further, the figures for the PBM binding z-score in experiment [7] and in experiment [8] were 1.23 and 0.366, respectively.

Take ACTATTAGTTGAGACGAGGGCAACCCATAGGTTG: the PBM binding z-score in experiment [1] came to 1.45; in experiment [2] it was 0.739; in experiment [3] it was 0.903; in experiment [4] it was 0.366; in experiment [5], 0.748; in experiment [6] it was 2.42. Besides, the PBM binding z-score is 0.54 in experiment [7] and 0.783 in experiment [8].

As to TCTTGAAGATCAAAGGTTAAGAAAGCCGAAGCCT, the PBM binding z-score was 1.32 in experiment [1]; 2.04 in experiment [2]; 0.685 in experiment [3]; 0.731 in experiment [4]; 3.74 in experiment [5]; 1.37 in experiment [6]. For the same sequence, the PBM binding z-score in experiment [7] is -0.659; in experiment [8], -0.364.

Take GCAGACAGGTGAAACGCCGGTAACTCAGGGTGGC: the PBM binding z-score in experiment [1] was -0.057; in experiment [2], 0.644; in experiment [3], 0.166; in experiment [4], -0.634; in experiment [5] it was 0.513; in experiment [6], 0.157. For the same sequence, the PBM binding z-score in experiment [7] is -0.511; in experiment [8] it was -0.512.
